Data on 45 sequences can be found in the supplement of paper PMC11417369.

± gives the standard deviation of the averaged measurements. Whole data set: some 25,000 sequences, median “ln(normalized median fluorescence intensity)” near 7.9, cut for the highest 2% near 11. The full list was thinned out, with the highest values kept by preference.

The experiment has as its system PfAP2-I AP2 domain 3 (GST-tagged). The experiment can be described thus: gcPBM binding intensity (ln(normalized median fluorescence intensity)); higher = stronger DNA binding. An outline of the steps: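 Binding intensity values are the highest Masliner-normalised natural-log median intensity among replicate spots of either probe orientation. The binding step lasted 1 h in 1× PBS with 1% milk, 0.2 mg/ml BSA, 0.5% salmon testes DNA and 0.03% Triton X-100, using GST-tagged P. falciparum DNA-binding domains expressed in E. coli on an Agilent 4 × 180k array of primer-extended double-stranded 36-bp intergenic genomic probes plus negative controls. Alexa488 anti-GST antibody and a 488 nm scan detected bound protein.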
Regarding “GAAATATAATTTATTACACACATTTTAAAAAAATTC [CACACA_site1087]”, the “gcPBM binding intensity (ln)” value stood at 7.74 ± 0.18. Regarding “AATCACAACGAACACACACACAAAAAAAAAAAAAAA [CACACA_site6790]”, the “gcPBM binding intensity (ln)” value worked out at 7.96 ± 0.54. With “AAAATAAATAAAAAAAGTACATATATAATTTATAAA [XGTACX_site2411]”, the “gcPBM binding intensity (ln)” value worked out at 7.75 ± 0.39. For the sequence “CTTTGTAGTATATTAACACACAACTGTTTATAATAT [CACACA_site6038]”, the “gcPBM binding intensity (ln)” value is 7.77 ± 0.54. For CAATTTATTATATATGTGCACATATAATTTTACAAA the value was 9.59 ± 0.24; for GTTATTGAAAAAATAGTGCAATATAACAAAGTAAAA, 11.4 ± 0.52.

Turning to CATTATGTACAAAAAGTGCAATATATATTAACACTG, the “gcPBM binding intensity (ln)” value worked out at 11 ± 0.43.

For the sequence “TTTATTTGGACATATACACACTTAAATATGTTTATT [CACACA_site6021]”, the “gcPBM binding intensity (ln)” value turned out to be 7.59 ± 0.47. Turning to “ATAATAAATTCTACGCGTACAAAACCATGAACATTA [XGTACX_site7505]”, the “gcPBM binding intensity (ln)” value was 8.02 ± 0.38. In the case of “TATATACCACATTGTTGTACGACACATTTACATTTT [XGTACX_site8370]”, the “gcPBM binding intensity (ln)” value stood at 8.21 ± 0.57. As for “GGTTAAAAAAAGCATACACACTATCCTCTTTGCTCT [CACACA_site7246]”, the “gcPBM binding intensity (ln)” value came out at 7.9 ± 0.65.

For “TTTTTTTTTTTTTTTGCACACTTAAATTTGGTGGCT [CACACA_site5319]”, the “gcPBM binding intensity (ln)” value turned out to be 9.54 ± 0.16. Regarding “TATGATGATGAATAACGTACAAAAAAATTAATCACC [XGTACX_site6794]”, the “gcPBM binding intensity (ln)” value was found to be 8.16 ± 0.49.

For “GTTTATGTATTATTATGTACGTATCATAATATATAT [XGTACX_site2385]”, the “gcPBM binding intensity (ln)” value came to 8.28 ± 0.38.

Turning to “ATATTATAATTGAAGGTGCAAAATGTAATATAGATA [GTGCAC_site9661]”, the “gcPBM binding intensity (ln)” value worked out at 10.9 ± 0.49. Take “TTTACTTTTTTTTCTTGTACTCATACATACTATCAT [XGTACX_site4919]”: the “gcPBM binding intensity (ln)” value turned out to be 7.84 ± 0.83. The figure for “TTTTCTCTAAAAAGGTGTACAACTAATAATGCACTG [XGTACX_site6074]” is 11.4 ± 0.31; for “TAGAACAAATAAAACACACACATATATATATATATG [CACACA_site2768]” it is 8.06 ± 0.41; for “ATATTTATTTGTTAGTGTACATACATATATATATAT [XGTACX_site1347]” it is 9.47 ± 0.4. For “TAATTGATTCTTCACCGTACTCACACATATATATAT [XGTACX_site6530]” the value was 8.99 ± 0.085; for “AAATAAAAAAGTAGTACACACTTCACGATATTTTTT [CACACA_site6015]”, 7.89 ± 0.43. In the case of “AAAAATATAATATAATGTACACATAAACAAAAAAAA [XGTACX_site3658]”, the “gcPBM binding intensity (ln)” value was determined as 7.92 ± 0.57. For the sequence “TATAATATGACAAGAAGTACATATATTTACATATAT [XGTACX_site1571]”, the “gcPBM binding intensity (ln)” value worked out at 7.54 ± 0.29.

With AAATAATATTGAAAAGTGCATATTTTTGTTGATATA, the “gcPBM binding intensity (ln)” value is 9.15 ± 0.21. As for “TTTTTTATTTTGTGCACACACATAAAAATATATATA [CACACA_site761]”, the “gcPBM binding intensity (ln)” value was 11.2 ± 0.31. The figure for “TATTATTATTGTTGATGTACATTTAATATAATATAT [XGTACX_site4482]” is 7.7 ± 0.38; for “AGTTTCTATTTAGTGTGTACTTAAGAAAAATATCTC [XGTACX_site82]” it is 7.88 ± 0.4. As to “AAAAAAAAAAAAAGCACACATATAAATATGAATAAA [CACACA_site1393]”, the “gcPBM binding intensity (ln)” value was 8.39 ± 0.085. For “ATAATATTTTATATAGTGCATTTGCTCATTATATAT [GTGCAC_site9528]” the value was 9.85 ± 0.45; for “ACATACTCAAATAGCACACACATAAATAAAAATGTA [CACACA_site3864]”, 8.42 ± 0.099; for “TATAAACTTAATTTGAGTACTTAATAATAATTTTGT [XGTACX_site3730]”, 7.38 ± 0.47. Regarding “TATGTCCATATTTCCACACACATATTATTTTTATAT [CACACA_site3798]”, the “gcPBM binding intensity (ln)” value is 8.18 ± 0.53. Regarding “ATGCTTATTATTTATTGTACTGAATAAATATATCTG [XGTACX_site4483]”, the “gcPBM binding intensity (ln)” value is 7.79 ± 0.46. As to CATCATCTTTTAAAGGTGCATAATAATATTGTTAAT, the “gcPBM binding intensity (ln)” value was 11.4 ± 0.69. Regarding “CCGATATAATGGAAAACACACAAAAGATATATATAT [CACACA_site2683]”, the “gcPBM binding intensity (ln)” value came to 9.01 ± 0.15.

Take “AAAAAAAAAAAAAAAACACACAAACAAATGAATAAA [CACACA_site5769]”: the “gcPBM binding intensity (ln)” value came to 8.76 ± 0.66. “TGAATTTAGATATATACACACAAAAGTATATACAAT [CACACA_site2804]”: the “gcPBM binding intensity (ln)” value turned out to be 7.53 ± 0.54. With “TATAAAAATGTGCACACACACACATATTTATATTTA [CACACA_site6826]”, the “gcPBM binding intensity (ln)” value was 9.365 ± 0.007.

On to “TACACCCATAGACACACACACACGCATAAAAAAAAA [CACACA_site8428]”, for which the “gcPBM binding intensity (ln)” value came out at 8.36 ± 0.34. The figure for “TAACTTAATATTAATGCACACAATTTATATATATAT [CACACA_site3903]” is 11.3 ± 0.38. On to “TATGTACACCCATATACACACCTCTATAATATATAT [CACACA_site4563]”, for which the “gcPBM binding intensity (ln)” value stood at 8.38 ± 0.18. For “ACACGTTTATATAAAAAATTAAAATTTTTCTTATTT [CACACA_negctrl_site1523]”, the “gcPBM binding intensity (ln)” value was 7.95 ± 0.32. With ATTGATTATTTTCTAGTGCATAAAATAATTTTTTTT, the “gcPBM binding intensity (ln)” value was 10.5 ± 0.51. For AATATTCAATATAAAGTGCATTATTGTGCCCCTAAT the value was 11.3 ± 0.64; for “ACAAAGTAAAATAATGCATGTAGGTATACATAATTA [TGCATGCA_site607]”, 7.71 ± 0.81.
